Active and inactive are the calls of the source. Unless noted, the rule behind the calls is not given here.

Assay [1] has as its system Wnt5a (protein binding on small-molecule microarray). Put plainly: small molecules binding Wnt5a protein – biophysical, small-molecule microarray, 635/667 nm fluorescence, primary screen (AID 1142).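 Note: fluorescence read at 667 nm with signal to noise per printed feature.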 The conditions noted are these: 635 nm fluorescence, higher = more signal.
The nature of assay [2]: ATP-based viability of Huh7 replicon cells – cell-based, CellTiter-Glo luminescence, basal, 48 h, cytotoxicity control for HCV replication inhibitor project, primary screen (AID 1143).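 Note: Huh7 hepatoma cells carrying a hepatitis C replication reporter with no stimulus; test concentration not given here.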 The conditions noted are these: higher = more signal, called active from +8 up or from −8 down. (Replicon systems follow genome replication, usually without infectious particles.)
A short description of assay [3]: Pseudomonas biofilm growth suppression – PAO1 strain, BacTiter-Glo luminescence, LB-PBS, primary screen (AID 1144). The note with it: P. aeruginosa PAO1 biofilm, 12 h, higher = more signal.
Assay [4] is described as follows: basal CRE-LacZ reporter activity in PC12 – cell-based, unstimulated, primary screen (AID 1145). The conditions noted are these: no forskolin, luminescence, 4.5 h, higher = more signal, called active from +8 up or from −8 down.
The nature of assay [5]: forskolin-driven CRE-LacZ activity in PC12 – cell-based, CRE-LacZ reporter, forskolin-stimulated, primary screen (AID 1146).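 Note: PC12 cells with 6xCRE LacZ reporter stimulated by forskolin 10 µM; beta-galactosidase reporter signal reflecting CREB driven transcription.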 The note with it: luminescence, 4.5 h, higher = more signal, called active from +8 up or from −8 down.
Assay [6] addresses Streptavidin (Streptomyces avidinii) (UniProt P22629). Put plainly: compounds binding control protein streptavidin – biophysical, small-molecule microarray, 635/667 nm fluorescence, artefact control for SMM compound annotation, primary screen (AID 1147).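 Note: signal reflects streptavidin binding to arrayed compounds as a control protein.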 The conditions noted are these: higher = more signal.
The nature of assay [7]: probe aInhba binding on compound microarray – biochemical, small-molecule microarray, 635/667 nm fluorescence, primary screen (AID 1148).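 Note: score merges 667nm spot fluorescence with signal-to-noise for antibody binding to printed compounds.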 The conditions noted are these: higher = more signal.
Assay [8] addresses Torsin-1A (Homo sapiens) (UniProt O14656). Put plainly: TOR1A wild-type binding on microarray – cell lysate, small-molecule microarray, lysate, 635/667 nm, primary screen (AID 1149). The note with it: COS7 hTOR1A-WT lysate, 635 nm fluorescence, higher = more signal.
For assay [9] the target is unchanged. The assay can be described thus: torsin A mutant lysate binding on microarrays – cell lysate, small-molecule microarray, COS7 lysate, 635/667 nm fluorescence, primary screen (AID 1150).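 Note: score pools 667 nm emission and signal to noise measuring lysate protein binding.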 The conditions noted are these: COS7 hTOR1A mutant lysate, 635 nm fluorescence, higher = more signal.
The subject of assay [10] is Sonic hedgehog protein (Shh). The assay can be described thus: Sonic hedgehog microarray binding compounds – biochemical, small-molecule microarray, 635/667 nm fluorescence, primary screen (AID 1151).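 Note: Shh protein binding to compounds spotted on small-molecule microarray slides; score combines spot fluorescence intensity with signal-to-noise across triplicate slides.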 The note with it: 635 nm fluorescence, higher = more signal.
The nature of assay [11]: optical density shifts of acrAB sulA E. coli – strain DRC41, OD650, 48 h, E. coli filamentation inducer project, primary screen (AID 1152).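 Note: E. coli MC1000 strain DRC41 lacking acrAB efflux pump and sulA.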 The conditions noted are these: higher = more signal, called active from +8 up or from −8 down.
Assay [12] in a line: probe aLefty1 binding on compound microarray – biochemical, small-molecule microarray, 635/667 nm fluorescence, primary screen (AID 1153).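 Note: score merges spot fluorescence with signal-to-noise ratio from the scanned slide images.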 The conditions noted are these: higher = more signal.
Assay [13] in a line: plasmodial surface anion channel blockers, osmotic lysis – cell-based, P. falciparum Indochina, OD700, 1 h, primary screen (AID 1154). The conditions noted are these: P. falciparum Indochina infected RBC osmotic lysis, higher = more signal, called active from +8 up or from −8 down.
Assay [14] can be described thus: plasmodial surface anion channel blockers, osmotic lysis – cell-based, P. falciparum Indochina, OD700, 2 h, primary screen (AID 1155).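 Note: lysis reports solute entry through the parasite surface anion channel PSAC.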 The conditions noted are these: P. falciparum Indochina infected erythrocytes, higher = more signal, called active from +8 up or from −8 down.
The nature of assay [15]: changes in parasitized red cell lysis, either direction – P. falciparum Indochina, OD700, 3 h, PSAC antagonist project, primary screen (AID 1156). The note with it: P. falciparum-infected erythrocytes, osmotic lysis, higher = more signal, called active from +8 up or from −8 down.
Assay [16] in a line: plasmodial surface anion channel blockers, osmotic lysis – cell-based, P. falciparum Indochina, OD700, 18 h, primary screen (AID 1157). The note with it: P. falciparum Indochina infected erythrocytes, osmotic lysis OD700, 18 h; higher = more signal, called active from +8 up or from −8 down.
Assay [17] is described as follows: S6 kinase pathway phospho-S6 level changes – cell-based, A549, cytoblot, luminescence, serum-stimulated, primary screen (AID 1158).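 Note: serum-stimulated A549 lung adenocarcinoma cells; signal is phosphorylated S6 detected by cytoblot immunostaining with HRP secondary.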 The note with it: 5 h, higher = more signal.
In assay [18] the target is NADPH oxidase 2 (Homo sapiens) (UniProt P04839). The assay can be described thus: compounds shifting NOX2 Amplex Red fluorescence – cell-based, HEK293-NOX2, PMA-stimulated, NOX inhibitor project, primary screen (AID 1159). Note: test concentration not given here. The note with it: 45 min, higher = more signal, called active from +8 up or from −8 down.
For assay [19], the target named is NADPH oxidase 4 (Homo sapiens) (UniProt Q9NPH5). The assay can be described thus: compounds shifting NOX4 Amplex Red fluorescence – cell-based, HEK293-NOX4, tetracycline-induced, NOX inhibitor project, primary screen (AID 1160). The note with it: HEK293-NOX4, Amplex Red H2O2 fluorescence, 45 min; higher = more signal, called active from +8 up or from −8 down.
For assay [20], the target named is NADPH oxidase 5 (Homo sapiens) (UniProt Q96PH1). The assay can be described thus: compounds shifting NOX5 Amplex Red fluorescence – cell-based, HEK293-NOX5, NOX inhibitor project, primary screen (AID 1161). The note with it: HEK293-NOX5, ionomycin, 45 min, higher = more signal.
Sequence of NADPH oxidase 5 (Homo sapiens) (Q96PH1 whole entry, looked up): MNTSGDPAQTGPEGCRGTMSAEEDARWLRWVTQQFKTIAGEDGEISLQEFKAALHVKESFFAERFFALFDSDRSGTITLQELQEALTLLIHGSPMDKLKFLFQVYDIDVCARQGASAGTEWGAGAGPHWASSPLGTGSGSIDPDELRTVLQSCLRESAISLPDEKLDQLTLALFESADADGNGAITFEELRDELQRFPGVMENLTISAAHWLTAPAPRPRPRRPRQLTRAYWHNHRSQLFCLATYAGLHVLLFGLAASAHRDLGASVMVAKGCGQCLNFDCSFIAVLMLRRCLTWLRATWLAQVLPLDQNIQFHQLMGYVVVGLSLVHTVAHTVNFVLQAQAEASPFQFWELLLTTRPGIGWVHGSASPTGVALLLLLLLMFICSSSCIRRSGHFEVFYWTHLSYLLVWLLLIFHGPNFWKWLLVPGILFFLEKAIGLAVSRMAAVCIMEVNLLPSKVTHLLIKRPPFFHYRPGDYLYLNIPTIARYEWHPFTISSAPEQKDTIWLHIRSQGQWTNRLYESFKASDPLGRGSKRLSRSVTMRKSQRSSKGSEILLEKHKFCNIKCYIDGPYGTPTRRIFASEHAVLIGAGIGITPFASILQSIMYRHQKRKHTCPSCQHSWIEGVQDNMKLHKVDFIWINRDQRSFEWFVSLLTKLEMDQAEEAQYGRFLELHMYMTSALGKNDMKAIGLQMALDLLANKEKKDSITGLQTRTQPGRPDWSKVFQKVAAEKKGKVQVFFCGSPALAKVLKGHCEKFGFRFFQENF

Sequence of Streptavidin (Streptomyces avidinii) (P22629 whole entry, looked up): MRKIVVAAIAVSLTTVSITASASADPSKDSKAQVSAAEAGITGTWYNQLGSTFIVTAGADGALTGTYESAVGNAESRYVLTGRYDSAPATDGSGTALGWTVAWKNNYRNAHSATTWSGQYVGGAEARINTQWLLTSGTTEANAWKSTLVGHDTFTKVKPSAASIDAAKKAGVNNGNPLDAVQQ
Sequence of Torsin-1A (Homo sapiens) (O14656 whole entry, looked up): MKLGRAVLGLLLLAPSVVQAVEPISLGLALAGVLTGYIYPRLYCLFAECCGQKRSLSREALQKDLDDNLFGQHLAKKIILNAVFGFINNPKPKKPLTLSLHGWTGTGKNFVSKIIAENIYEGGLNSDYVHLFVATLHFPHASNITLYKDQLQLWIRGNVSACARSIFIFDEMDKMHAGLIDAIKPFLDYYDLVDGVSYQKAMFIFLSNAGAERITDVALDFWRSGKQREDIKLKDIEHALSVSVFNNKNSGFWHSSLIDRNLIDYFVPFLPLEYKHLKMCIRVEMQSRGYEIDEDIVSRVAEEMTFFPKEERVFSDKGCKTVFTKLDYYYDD
Sequence of NADPH oxidase 2 (Homo sapiens) (P04839 whole entry, looked up): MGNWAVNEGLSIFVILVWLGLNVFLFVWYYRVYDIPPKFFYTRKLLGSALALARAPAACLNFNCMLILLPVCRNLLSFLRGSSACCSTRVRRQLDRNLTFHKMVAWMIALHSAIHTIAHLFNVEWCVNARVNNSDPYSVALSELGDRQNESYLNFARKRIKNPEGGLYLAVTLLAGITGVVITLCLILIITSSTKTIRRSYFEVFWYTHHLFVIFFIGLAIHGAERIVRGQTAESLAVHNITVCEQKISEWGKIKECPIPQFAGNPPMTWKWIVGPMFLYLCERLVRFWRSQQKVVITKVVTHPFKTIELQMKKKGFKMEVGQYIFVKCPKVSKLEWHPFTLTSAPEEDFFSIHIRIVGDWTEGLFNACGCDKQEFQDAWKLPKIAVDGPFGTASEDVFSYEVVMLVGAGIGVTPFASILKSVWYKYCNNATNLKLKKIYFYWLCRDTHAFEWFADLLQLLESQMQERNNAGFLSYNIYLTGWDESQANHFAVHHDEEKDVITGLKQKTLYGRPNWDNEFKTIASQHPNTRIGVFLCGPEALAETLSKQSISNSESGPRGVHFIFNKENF
Sequence of NADPH oxidase 4 (Homo sapiens) (Q9NPH5 whole entry, looked up): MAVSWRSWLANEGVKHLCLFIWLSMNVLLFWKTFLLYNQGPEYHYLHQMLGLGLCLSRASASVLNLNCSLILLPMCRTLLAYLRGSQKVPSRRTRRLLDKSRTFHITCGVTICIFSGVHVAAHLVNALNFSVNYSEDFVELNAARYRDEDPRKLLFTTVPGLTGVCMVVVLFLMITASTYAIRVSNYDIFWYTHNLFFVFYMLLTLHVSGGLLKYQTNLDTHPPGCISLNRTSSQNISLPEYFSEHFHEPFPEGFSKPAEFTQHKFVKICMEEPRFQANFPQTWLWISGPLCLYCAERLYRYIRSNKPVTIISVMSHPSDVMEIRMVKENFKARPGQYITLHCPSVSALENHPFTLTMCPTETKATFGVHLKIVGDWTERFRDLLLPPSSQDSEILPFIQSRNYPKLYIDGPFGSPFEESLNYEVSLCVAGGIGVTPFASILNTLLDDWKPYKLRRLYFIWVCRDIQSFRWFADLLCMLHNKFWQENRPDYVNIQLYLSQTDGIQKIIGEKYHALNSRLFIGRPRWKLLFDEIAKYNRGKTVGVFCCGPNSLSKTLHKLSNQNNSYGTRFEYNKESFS

With `C=CCN1C(=O)[C@]2(O[C@H](CCn3cc(CCO)nn3)[C@@H]([Si](C)(C)c3ccc(OC)cc3)[C@@H]2C)c2cc(N3CCOC3=O)ccc21`, the composite z-score was -0.246 in assay [1]; 1.32 in assay [6]; -0.253 in assay [7]; 0.419 in assay [8]; 0.855 in assay [9]; 0.6 in assay [10]. For the same compound, the composite z-score in assay [12] is 0.0509. Moreover, the z-score in assay [2] is -4.23 (inactive); in assay [3], -0.771 (inactive); in assay [4], 7.08 (inactive); in assay [5], 0.144 (inactive); in [11], -0.902 (inactive); in [13], 6.82 (inactive). Moreover, the z-score in [14] is 0.536 (inactive); in [15], -0.5 (inactive); in [16], 0.376 (inactive); in assay [17], 0.199; in assay [18], 0.111 (inactive); in assay [19], 3.32 (inactive). Besides, the z-score in assay [20] worked out at 1.57.
With `CC(C)[Si]1(C(C)C)O[C@@H](c2ccccc2)c2cc(C3CC3)nc(-c3ccccc3)c21`, the composite z-score was -0.0654 in assay [1]; 0.0887 in assay [6]; -0.207 in assay [7]; -1 in assay [8]; -0.124 in [9]; 0.397 in assay [10]. The compound also showed a composite z-score in [12] of -0.108. Besides, the z-score is 0.414 (inactive) in assay [2]; -0.134 (inactive) in [3]; -0.258 (inactive) in assay [4]; -0.541 (inactive) in [5]; -1.02 (inactive) in assay [11]; 1.27 (inactive) in assay [13]. Further, the z-score in assay [14] is 0.389 (inactive); in assay [15], -0.0854 (inactive); in [16] it was -0.0349 (inactive); in assay [17] it was 0.19; in [18], -0.305 (inactive); in assay [19], 0.504 (inactive). Further, the z-score in assay [20] came out at 0.0972.
Turning to `O=C1[C@H]2[C@H]3[C@H](O)[C@H](O)CC(=NOCc4ccccc4)[C@H]3CC[C@H]2C(=O)N1c1ccc(F)cc1F`, the composite z-score was -0.0542 in [1]; -0.899 in assay [6]; -0.536 in assay [7]; -0.0184 in [8]; -0.013 in assay [9]; -0.311 in [10]. For the same compound, the composite z-score in [12] is -0.761. Also, the z-score in [2] is -0.627 (inactive); in assay [3], -0.665 (inactive); in [4], -0.926 (inactive); in [5], -0.14 (inactive); in assay [11], -0.139 (inactive); in [13] it was 9.01 (active). In addition, the z-score was 1.42 (inactive) in assay [14]; 0.155 (inactive) in [15]; -0.304 (inactive) in assay [16]; -0.392 in [17]; -4.97 (inactive) in [18]; 0.187 (inactive) in assay [19]. Besides, the z-score in assay [20] was -0.471.
As to `COc1ccc(O[C@H]2C=C[C@@H](c3ccccc3)O[C@@H]2COC(=O)CCC(C)=NOC[C@@H](C)[C@H](OCc2ccccc2)C(C)C)cc1`, the composite z-score was -0.348 in [1]; -0.892 in assay [6]; -0.203 in [7]; -0.416 in assay [8]; -0.632 in [9]; -0.155 in [10]. Also, the composite z-score in [12] was -0.278. The z-score is -1.55 (inactive) in [2]; -0.0552 (inactive) in assay [3]; -0.901 (inactive) in [4]; 0.468 (inactive) in assay [5]; -0.72 (inactive) in [11]; 0.857 (inactive) in assay [13]. Besides, the z-score in assay [14] is 0.55 (inactive); in [15] it was 0.607 (inactive); in assay [16], 0.294 (inactive); in assay [17], -0.656; in [18], 0.796 (inactive); in [19], 0.478 (inactive). The z-score in assay [20] was 0.329.
With `CCCC[C@@H](O)C1=C(C)C[C@H]2C(=O)N(Cc3ccccc3)C(=O)[C@H]2[C@H]1CO`, the composite z-score in assay [1] was -0.0299; in assay [6], -0.451; in assay [7], -0.0986; in assay [8], 0.149; in assay [9], -0.21; in assay [10], 0.572. The compound also returned a composite z-score in assay [12] of 0.0736. Also, the z-score in assay [2] is -0.295 (inactive); in [3], -0.665 (inactive); in [4], 1.29 (inactive); in assay [5] it was 0.342 (inactive); in [11], 0.969 (inactive); in assay [13], 2.44 (inactive). The z-score in assay [14] was -0.252 (inactive); in assay [15] it was -0.347 (inactive); in [16], 0.206 (inactive); in [17], 0.431; in assay [18], -0.789 (inactive); in assay [19], 0.358 (inactive). The z-score in assay [20] is -0.0632.

The values are drawn from PubChem BioAssay.
